Measured values reported in PubChem BioAssay (Tox21).
“And” between values parts separate entries of the source, which are not always exact repeats. Equal entries are not always repeated. Inconclusive results are not listed. Some compounds were tested as several samples or in several runs, with calls that do not always agree. The source made the active and inactive calls. Unless noted, calls come from the whole dose curve.

Columns and labels:
[1] = qHTS assay to identify small molecule antagonists of the peroxisome proliferator-activated receptor delta (PPARd) signaling pathway - cell viability counter screen (AID 743213; active = well fitted curve in the direction sought with a large enough effect in the repeat runs; an effect the other way counts as inactive or inconclusive; note: nearly all actives have a fitted effect of over 50% in size; note: potency is the fitted concentration of half-maximal effect)
Procedure, shortened: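 Agonist-stimulated (L165041, 300 nM final) HEK293H PPARd UAS-bla cells are exposed to compounds for 17 h at 37 C, and ATP-based luminescence (CellTiter-Glo) from the same wells reports cytotoxicity.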

[2] = target: Bile acid receptor (Homo sapiens) (UniProt Q96RI1); assay: qHTS assay to identify small molecule antagonists of the farnesoid-X-receptor (FXR) signaling pathway (AID 743217; active = well fitted inhibition curve with a large enough effect in the signal ratio in the repeat runs, not every such curve was filed as active; the % refers to the signal ratio; note: potency is the fitted concentration of half-maximal effect)
Procedure, shortened: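 FXR-UAS-bla HEK 293T cells (beta-lactamase reporter) given compound plus chenodeoxycholic acid (50 uM final), 16 h at 37C. LiveBLAzer B/G FRET substrate added for 2 h at room temperature; fluorescence read.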

[3] = qHTS assay to identify small molecule agonists of the farnesoid-X-receptor (FXR) signaling pathway - cell viability counter screen (AID 743218; active = well fitted curve in the direction sought with a large enough effect in the repeat runs; an effect the other way counts as inactive or inconclusive; note: nearly all actives have a fitted effect of over 45% in size; note: potency is the fitted concentration of half-maximal effect)
Procedure, shortened: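 FXR-UAS-bla HEK 293T cells exposed to compounds for 16 h at 37C. Cytotoxicity read in the same wells by CellTiter-Glo luminescence after 30 min at room temperature, following the beta-lactamase FRET read.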

[4] = target: Bile acid receptor (Homo sapiens) (UniProt Q96RI1); assay: qHTS assay to identify small molecule agonists of the farnesoid-X-receptor (FXR) signaling pathway (AID 743220; active = well fitted activation curve with a large enough effect in the signal ratio in the repeat runs, not every such curve was filed as active; the % refers to the signal ratio)
Procedure, shortened: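 Beta-lactamase reporter under UAS control in GeneBLAzer FXR HEK 293T cells (5000/well) measured with LiveBLAzer FRET substrate after 2 h at room temperature. Compound exposure lasted 16 h at 37C.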

[5] = qHTS assay to identify small molecule antagonists of the farnesoid-X-receptor (FXR) signaling pathway - cell viability counter screen (AID 743221; active = well fitted cell-killing curve with a large enough effect in the repeat runs, not every such curve was filed as active; note: nearly all actives have a fitted effect of over 50% in size; note: potency is the fitted concentration of half-maximal effect)
Procedure, shortened: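 CellTiter-Glo, 30 min RT, luminescence; same wells as the LiveBLAzer FRET read. Cells: FXR-UAS-bla HEK 293T. Treatment: compound with chenodeoxycholic acid 50 uM final, 16 h at 37 C.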

[6] = target: Vitamin D3 receptor (Homo sapiens) (UniProt P11473); assay: qHTS assay to identify small molecule agonists of the vitamin D receptor (VDR) signaling pathway (AID 743222)
Procedure, shortened: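 VDR-bla cells plated 4 h at 37 C, then exposed to compounds for 16 h at 37 C. Beta-lactamase reporter activity measured by fluorescence after 2 h room-temperature loading with LiveBLAzer B/G FRET substrate.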

[7] = target: Vitamin D3 receptor (Homo sapiens) (UniProt P11473); assay: qHTS assay to identify small molecule antagonists of the vitamin D receptor (VDR) signaling pathway (AID 743223; active = well fitted inhibition curve with a large enough effect in the signal ratio in the repeat runs, not every such curve was filed as active; the % refers to the signal ratio)
Procedure, shortened: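 After VDR-bla cells are plated and left 4 h at 37C, DMSO-dissolved compounds and 3 nM (final) calcitriol agonist are added. Incubation continues 16 h at 37C; FRET beta-lactamase substrate then develops 2 h at room temperature.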

[8] = qHTS assay to identify small molecule agonists of the vitamin D receptor (VDR) signaling pathway - cell viability counter screen (AID 743224; active = well fitted curve in the direction sought with a large enough effect in the repeat runs; an effect the other way counts as inactive or inconclusive; note: nearly all actives have a fitted effect of over 50% in size; note: potency is the fitted concentration of half-maximal effect)
Procedure, shortened: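 VDR-bla cells, 4 h after plating, exposed to compounds for 16 h at 37C; viability then read in the same wells as CellTiter-Glo luminescence after 30 min at room temperature, following the bla FRET read.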

[9] = qHTS assay to identify small molecule agonists of the NFkB signaling pathway - cell viability counter screen (AID 1159515); note: series mostly up to about 61 µM; nearly all actives have a fitted effect of over 55% in size
Procedure, shortened: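 NFkB-bla ME-180 cells, 2,000/well, plated overnight at 37 C; compound added for 5 hr at 37 C. Viability read in the same wells as the bla reporter, by CellTiter-Glo luminescence after 30 min at room temperature.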

[10] = qHTS assay to identify small molecule agonists of the endoplasmic reticulum stress response signaling pathway (AID 1159516; active = well fitted activation curve with a large enough effect in the signal ratio in the repeat runs, not every such curve was filed as active; the % refers to the signal ratio)
Procedure, shortened: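 CellSensor ESRE-bla HeLa cells, 1,500 per well, plated overnight, then exposed to compounds for 5 hr at 37 C. Beta-lactamase reporter read with LiveBLAzer B/G FRET substrate after 2 hr at room temperature, 405 nm excitation, 460 and 530 nm emission.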

[11] = qHTS assay to identify small molecule agonists of the endoplasmic reticulum stress response signaling pathway - cell viability counter screen (AID 1159517);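 note: HeLa cells carrying an ER stress response element beta-lactamase reporter; series mostly up to about 61 µM; nearly all actives have a fitted effect of over 50% in size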
Procedure, shortened: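 ESRE-bla HeLa cells, 1,500 per well, seeded overnight then treated with compounds for 5 hr at 37 C. After the beta-lactamase read, viability in the same wells is measured by CellTiter-Glo luminescence after 30 min at room temperature.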

[12] = qHTS assay to identify small molecule antagonists of the retinoid-related orphan receptor gamma (ROR-gamma) signaling pathway - cell viability counter screen (AID 1159520; active = well fitted curve in the direction sought with a large enough effect in the repeat runs; an effect the other way counts as inactive or inconclusive; note: nearly all actives have a fitted effect of over 50% in size)
Procedure, shortened: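 Tet-on ROR gamma CHO cells were given compounds for 2 hr, then doxycycline hyclate at 1 uM final, and incubated 16 hr at 37 C. Viability was measured as ATP content by CellTiter-Glo luminescence.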

[13] = target: Nuclear receptor ROR-gamma (Homo sapiens) (UniProt P51449); assay: qHTS assay to identify small molecule antagonists of the retinoid-related orphan receptor gamma (ROR-gamma) signaling pathway (AID 1159521; active = well fitted curve in the direction sought with a large enough effect in the repeat runs; an effect the other way counts as inactive or inconclusive; note: nearly all actives have a fitted effect of over 50% in size; note: potency is the fitted concentration of half-maximal effect)
Procedure, shortened: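 Readout: ONE-Glo luciferase luminescence, 30 min at room temperature. System: Tet-on RORγ CHO, RORE-LUC. Sequence: compound 2 h, doxycycline 1 uM final, 16 h at 37 C.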

[14] = qHTS assay to identify small molecule agonists of the AP-1 signaling pathway - cell viability counter screen (AID 1159525); note: nearly all actives have a fitted effect of over 55% in size
Procedure, shortened: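 AP-1-bla ME-180 cells in Opti-MEM with 0.5% dialyzed FBS, compound exposure 5 h at 37 C in 15-point titration. Viability read in the same wells as ATP content by CellTiter-Glo luminescence, normalised to tetra-n-octylammonium bromide and DMSO controls.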

[15] = qHTS assay to identify small molecule agonists of the AP-1 signaling pathway (AID 1159526)
[16] = target: Retinoic acid receptor RXR-alpha (Homo sapiens) (UniProt P19793); assay: qHTS assay to identify small molecule agonists of the RXR signaling pathway (AID 1159527); note: nearly all actives have a fitted effect of over 35% in size; note: potency is the fitted concentration of half-maximal effect
Procedure, shortened: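 Reporter activation is measured as beta-lactamase activity via FRET substrate cleavage (emission 460/530 nm) in HEK 293T cells expressing an RXR-alpha-driven bla construct, following 16 hr compound exposure at 37 C.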

[17] = qHTS assay to identify small molecule antagonists of the vitamin D receptor (VDR) signaling pathway - cell viability counter screen (AID 743225; active = well fitted curve in the direction sought with a large enough effect in the repeat runs; an effect the other way counts as inactive or inconclusive; note: nearly all actives have a fitted effect of over 50% in size)
Procedure, shortened: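 Cytotoxicity toward the VDR-bla HEK 293T line was scored by ATP-based CellTiter-Glo luminescence, read in the wells already used for the beta-lactamase readout after 16 h compound treatment under 3 nM 1-alpha,25-dihydroxyvitamin D3 stimulation.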

[18] = target: Peroxisome proliferator-activated receptor delta (Homo sapiens) (UniProt Q03181); assay: qHTS assay to identify small molecule agonists of the peroxisome proliferator-activated receptor delta (PPARd) signaling pathway (AID 743212)
Procedure, shortened: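 GeneBLAzer UAS-bla HEK293H cells carrying a PPARδ construct were exposed to compounds at 37 °C. Beta-lactamase activity was read by FRET fluorescence after 2 h at room temperature with LiveBLAzer B/G substrate.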

[19] = target: Peroxisome proliferator-activated receptor delta (Homo sapiens) (UniProt Q03181); assay: qHTS assay to identify small molecule antagonists of the peroxisome proliferator-activated receptor delta (PPARd) signaling pathway (AID 743215; active = well fitted inhibition curve with a large enough effect in the signal ratio in the repeat runs, not every such curve was filed as active; the % refers to the signal ratio; note: series mostly up to about 62 µM)
Procedure, shortened: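 PPARd-bla HEK293H cells (UAS-bla reporter) preincubated 5 h, then given compound plus 300 nM final L165041 agonist for 17 h at 37 C. Beta-lactamase activity read by LiveBLAzer B/G FRET substrate fluorescence after 2 h at room temperature.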

Measured: Potency

Retinoic acid receptor RXR-alpha (Homo sapiens), sequence (P19793 whole entry, looked up): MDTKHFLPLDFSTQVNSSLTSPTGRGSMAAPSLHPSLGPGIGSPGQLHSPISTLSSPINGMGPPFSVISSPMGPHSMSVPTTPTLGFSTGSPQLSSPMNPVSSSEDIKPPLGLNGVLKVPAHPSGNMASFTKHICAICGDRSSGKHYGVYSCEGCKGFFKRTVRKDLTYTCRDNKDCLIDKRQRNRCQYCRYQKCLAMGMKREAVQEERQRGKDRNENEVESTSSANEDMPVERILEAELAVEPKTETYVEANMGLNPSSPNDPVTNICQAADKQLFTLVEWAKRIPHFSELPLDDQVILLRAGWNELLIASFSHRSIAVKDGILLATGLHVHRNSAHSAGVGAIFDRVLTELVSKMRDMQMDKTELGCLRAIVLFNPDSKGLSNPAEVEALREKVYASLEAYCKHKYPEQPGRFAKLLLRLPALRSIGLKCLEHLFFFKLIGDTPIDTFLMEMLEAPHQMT
Peroxisome proliferator-activated receptor delta (Homo sapiens), sequence (Q03181 whole entry, looked up): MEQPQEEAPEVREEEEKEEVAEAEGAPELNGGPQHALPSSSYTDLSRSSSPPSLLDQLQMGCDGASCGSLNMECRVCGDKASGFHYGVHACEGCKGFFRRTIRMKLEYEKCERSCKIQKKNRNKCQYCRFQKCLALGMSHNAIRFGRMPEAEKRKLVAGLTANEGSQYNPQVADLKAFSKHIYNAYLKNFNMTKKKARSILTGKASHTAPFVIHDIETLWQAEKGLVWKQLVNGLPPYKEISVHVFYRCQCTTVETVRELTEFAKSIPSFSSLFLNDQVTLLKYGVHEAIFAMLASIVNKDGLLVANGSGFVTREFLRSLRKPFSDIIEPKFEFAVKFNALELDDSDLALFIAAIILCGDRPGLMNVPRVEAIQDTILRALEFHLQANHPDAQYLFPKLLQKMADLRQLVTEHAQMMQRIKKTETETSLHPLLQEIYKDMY
Vitamin D3 receptor (Homo sapiens), sequence (P11473 whole entry, looked up): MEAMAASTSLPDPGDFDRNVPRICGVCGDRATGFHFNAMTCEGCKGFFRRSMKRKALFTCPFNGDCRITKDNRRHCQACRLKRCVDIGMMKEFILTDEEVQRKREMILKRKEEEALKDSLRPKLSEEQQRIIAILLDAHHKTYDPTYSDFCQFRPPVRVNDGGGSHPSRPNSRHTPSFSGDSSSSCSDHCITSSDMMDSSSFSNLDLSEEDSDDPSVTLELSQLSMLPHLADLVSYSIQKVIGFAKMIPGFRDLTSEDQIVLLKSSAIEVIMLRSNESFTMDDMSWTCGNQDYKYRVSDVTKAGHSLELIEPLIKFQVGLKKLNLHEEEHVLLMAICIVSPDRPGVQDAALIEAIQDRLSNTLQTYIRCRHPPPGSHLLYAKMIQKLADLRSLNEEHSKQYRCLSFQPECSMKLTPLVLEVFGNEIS
Bile acid receptor (Homo sapiens), sequence (Q96RI1 whole entry, looked up): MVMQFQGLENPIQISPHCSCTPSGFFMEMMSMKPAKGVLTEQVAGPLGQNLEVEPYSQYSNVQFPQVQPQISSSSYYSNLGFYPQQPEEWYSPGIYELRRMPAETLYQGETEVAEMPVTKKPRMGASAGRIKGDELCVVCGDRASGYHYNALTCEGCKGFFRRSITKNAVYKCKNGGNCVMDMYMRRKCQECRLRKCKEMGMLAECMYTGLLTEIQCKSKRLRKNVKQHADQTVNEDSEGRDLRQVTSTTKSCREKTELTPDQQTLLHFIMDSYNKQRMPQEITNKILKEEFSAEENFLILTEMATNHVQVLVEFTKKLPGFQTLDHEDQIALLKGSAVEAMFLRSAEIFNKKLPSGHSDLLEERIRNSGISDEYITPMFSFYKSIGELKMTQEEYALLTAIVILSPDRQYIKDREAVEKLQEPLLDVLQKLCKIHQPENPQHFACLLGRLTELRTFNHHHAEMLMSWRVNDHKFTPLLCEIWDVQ

CCCCNS(=O)(=O)c1ccccc1
not listed: [17] | [18] | [19]
inactive: all other assays above

Nc1ccc(S(=O)(=O)Nc2cnc3ccccc3n2)cc1
not listed: [1] | [2] | [4] | [11] | [18] | [19]
inactive: all other assays above

Cc1ncc[nH]1
not listed: [1] | [10]
inactive: all other assays above

S=C(NC1CCCCC1)NC1CCCCC1
inactive: [18] | [3] | [5] | [6] | [7] | [9] | [11] | [12] | [14]
active: [8] 24.5 µM | [13] 48.6 µM

O=C(/C=C/C=C/c1ccc2c(c1)OCO2)N1CCCCC1
inactive and 54.9 µM (active): [2]
not listed: [17] | [19]
inactive: all other assays above

C/C=C/C(=O)O
not listed: [2] | [4] | [10] | [11] | [18] | [19]
inactive: all other assays above

O=C(c1ccccc1)c1ccc(O)cc1O
55.5 µM (active) and inactive: [13]
not listed: [1] | [6] | [7] | [10] | [11] | [16] | [17]
inactive: all other assays above

CC(C)=CCCC(C)CCO (centres undefined)
not listed: [2] | [4] | [6] | [7] | [19]
inactive: all other assays above

O=C1c2cccc(O)c2C(=O)c2c(O)cccc21
not listed: [1] | [4] | [10] | [15] | [16]
inactive: all other assays above

CC(C)CC(C)(O)C#CC(C)(O)CC(C)C (centres undefined)
12.1 µM (active) and inactive: [16]
not listed: [2] | [4] | [10] | [17] | [18] | [19]
inactive: all other assays above

Oc1ccc(O)cc1
inactive: [18] | [19] | [3] | [5] | [8] | [17] | [14] | [15] | [16]
active: [13] 21.6 µM and 38.6 µM and 23.7 µM

CC(C)=CCC/C(C)=C\CO
not listed: [18] | [19]
inactive: all other assays above

CCCCC/C=C/C=C/C=O
inactive and 49 µM (active): [8]
not listed: [7] | [10] | [12] | [17]
inactive: all other assays above

CN(C)CCC=C1c2ccccc2CCc2ccccc21
active: [1] 24.5 µM | [3] 49 µM and 19.5 µM | [5] 43.7 µM and 29.8 µM | [8] 49 µM and 21.9 µM
30.6 µM (active) and inactive: [13]
not listed: [10] | [15] | [16] | [17]
inactive: all other assays above

c1ccc2c(c1)Oc1ccccc1S2
not listed: [1] | [2] | [4] | [11] | [15] | [17]
inactive: all other assays above

Cc1[nH]c(=O)c(C#N)cc1-c1ccncc1
not listed: [1] | [2] | [4] | [6] | [7] | [10]
inactive: all other assays above

COC(=O)c1ccccc1
not listed: [2] | [4]
inactive: all other assays above

COc1c(Cl)c(Cl)c(Cl)c(Cl)c1Cl
not listed: [1] | [6] | [7] | [18] | [19]
inactive: all other assays above
